Compound activity deposited in PubChem by National Center for Advancing Translational Sciences (NCATS).
In the library only some 6.5% were active in any assay of this set; here they are far more common.
HCMV inh: human cytomegalovirus inhibition; HFF cells, HCMV-luciferase reporter, 72 h; hits give low values; activity change, negative = inhibition, % at 57.5 µM; hit rate 4.5% among 410,000; AID 1259415; in the data active = activity change below about -60%; inconclusive = no clear call, values can overlap the other calls; inactive = above about -39%
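HFF cells seeded 16 h at 37C, treated with compounds, infected with luciferase-reporter HCMV at MOI 1 PFU/cell; luciferase read at 72 h post infection, normalized to buffer-only and Salinomycin controls.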
Lassa entry inh: inhibitors of Lassa virus binding or cell entry; hit rate 1.2% among 300,000; Potency, µM (top dose mostly 37.9 µM), inactives show at the top dose activity change, negative = inhibition, hits mostly inhibitors; Lassa virus pseudotype entry inhibition, cell reporter; AID 540256; calls by dose curve; tested in HEK293 cells; note: potency is the fitted concentration of half-maximal effect; nearly all actives have a fitted effect of over 50% in size
VACV Venus inh: inhibitors of vaccinia virus (Venus reporter); Vaccinia virus Venus reporter expression, fluorescence; Potency, µM (doses to about 36.5 µM), without a hit: at the highest dose activity change, negative = inhibition, actives largely listed as inhibitors; hit rate 0.46% among 330,000; calls by dose curve; tested in A549 cells; note: potency is the fitted concentration of half-maximal effect; nearly all actives have a fitted effect of over 30% in size
VACV mCherry inh: inhibitors of vaccinia virus infection (mCherry reporter signal). Potency, µM (series often up to 36.5 µM), for the others: at the highest dose activity change, negative = inhibition, actives largely listed as inhibitors. hit rate 0.63% among 310,000. AID 720579. Vaccinia virus mCherry reporter infection, fluorescence; calls by dose curve; tested in A549 cells; note: potency is the fitted concentration of half-maximal effect; nearly all actives have a fitted effect of over 35% in size
Marburg entry inh: Marburg virus entry inhibition | hit rate 1.8% among 300,000 | Marburg virus pseudotyped entry inhibition, cell reporter | Potency, µM (doses to about 37.8 µM), for inactives: top-dose activity change, negative = inhibition, most hits filed as inhibitors; calls by dose curve; tested in HEK293 cells; note: potency is the fitted concentration of half-maximal effect
FMDV antiviral: antivirals against foot and mouth disease virus; Potency, µM (highest dose often 57.9 µM), for inactives: at the top dose activity change, negative = inhibition, actives largely listed as inhibitors; FMDV antiviral cell-based qHTS; hit rate 1.2% among 410,000; calls by dose curve; tested in HEK293T cells; note: read-out not given here; potency is the fitted concentration of half-maximal effect; nearly all actives have a fitted effect of over 45% in size
Starred values were filed as active, the others as inactive; i = inactive; ? = inconclusive; / = no result given; ! = a repeat was not active; [ ] = another dose, or the depositor's remark. % is set by controls: 0 for no effect and ±100 for the full control effect.

SMILES | HCMV inh | Lassa entry inh | VACV Venus inh | VACV mCherry inh | Marburg entry inh | FMDV antiviral
COc1ccc(OC)c([C@@H]2C(C#N)=C(N)Oc3cc(C)n(Cc4ccccn4)c(=O)c32)c1 | / | / | / | / | -1% | /
Cc1ccccc1CN1C(=O)CN=C(c2ccccc2)c2cc(Cl)ccc21 | -71* | ? | -22% | ? | / | ?
Cn1cccc1/C=C1/C(=O)NC(=S)N(Cc2ccc(F)cc2)C1=O | ? | -20% | 3% | 16% | 5%[46.1 µM] | 28µM*
CCC1CN(CC(=O)N(C)Cc2nc3ccccc3[nH]2)Cc2cc(OC)ccc2O1 (stereo unspecified) | / | / | 5% | -10% | / | 15%
CCOC(=O)C1(CCOc2ccccc2)CCN(C(=O)c2ccc(-n3cccn3)cc2)CC1 | ? | ? | -21% | ? | ? | 22µM*
CCOc1ccc(NC(=O)CN(C)C(=O)CC2CCCCC2)cc1OCC | -68* | / | / | / | / | -11%
COc1ccc(C2SCCN2S(=O)(=O)c2ccc(F)cc2)cc1OC (stereo unspecified) | -19 | 2% | -8% | -14% | 9% | ?
CC(C)(C)c1ccc(S(=O)(=O)/C=C\C#N)cc1 | / | / | / | / | 2.5µM* | 40µM*
O=C(c1cnn(-c2nccc(-c3ccccc3F)n2)c1C1CC1)N1CCN(CCO)CC1 | / | / | -11% | -9% | / | -2%
O=C1NC2(CCCCC2)N=C1c1ccc(Br)cc1 | 2 | 10% | -3% | -11% | 3% | 18%
CCOC(=O)/C(C#N)=C(C)/C=C1\Sc2ccccc2N1CC | 92 | 20% | -23% | -22% | ? | 12%
O=C(OCc1cc(=O)n2nc(C3CC3)sc2n1)c1ccc(NC(=O)c2ccccc2Cl)cc1 | -16 | ? | -6% | ? | / | 20µM*
CCc1ccc2c(c1)C(=O)CCC2 | -19 | 26%[46.1 µM] | -12% | i | 1%[46.1 µM] | 12%
O=C(CC1CS(=O)(=O)CC1CC(=O)Nc1ccc2c(c1)OCCO2)Nc1ccc2c(c1)OCCO2 (stereo unspecified) | -81* | / | / | / | / | ?
COc1ccc(/C=C2/SC(=S)N(CCCC(=O)Nc3ccc(O)cc3)C2=O)cc1 | -100* | / | / | / | / | -7%
CCOC(=O)c1ccc(NC(=O)Nc2nncs2)cc1 | -75* | / | ? | ? | / | ?
Cc1ccc(-c2cn3c(n2)sc2cc(C(=O)NCCCN4CCCCCC4)ccc23)cc1 | / | 14%[46.1 µM] | ? | ? | / | 13%
CS(=O)(=O)c1cnc(-c2cccnc2)nc1N | -91* | -8% | -3% | -5% | 1%[46.1 µM] | 5%
CCN1C(=NCc2ccc(OC)cc2)NC(c2cccc(C(F)(F)F)c2)C(C(=O)OC)=C1C (stereo unspecified) | / | / | / | / | 13%[14.2 µM] | /
COc1cc2c(cc1NC(=O)Nc1ccc(F)cc1)oc1ccccc12 | -66* | 2% | -18% | -21% | 0% | -5%
Cc1nn2c(=O)cc(COC(=O)c3cccc(NC(=O)c4ccc(F)cc4)c3)nc2s1 | -25 | ? | -16% | -13% | / | ?
CCN1CCN(Cc2ccc(NC(=O)c3cc(NC(=O)N4CCNC4=O)cc(OC)c3)cc2C(F)(F)F)CC1 | -68*! | / | ? | i | / | ?
C=CCN=C1NN=C(c2ccc3c(c2)OCCO3)CS1 | -33 | 0.46µM* | -16% | ? | 0.92µM* | 8.9µM*
CCOC(=O)/C=C(\C)Sc1cc(O)c2ccccc2c1O | -100* | / | / | / | / | 28µM*
O=C(CCCN1C(=O)/C(=C\c2ccco2)SC1=S)Nc1ccc2ccccc2c1 | -81* | ? | 29% | ? | ? | -16%
SMILES | HCMV inh | Lassa entry inh | VACV Venus inh | VACV mCherry inh | Marburg entry inh | FMDV antiviral
O=C(NCC1CCN(Cc2ccc(Cl)cc2)CC1)C1CCCN(c2ncnc3c2nc2n3CCCCC2)C1 (stereo unspecified) | -79* | / | / | / | / | 10µM*
Cc1ccc(C(=O)C=CC=Cc2ccccc2)cc1 | 18 | / | -5% | -9% | / | 44%
CC(=O)N(/N=C/c1ccc([N+](=O)[O-])o1)c1nc2ccccc2c(=O)n1-c1ccccc1 | -64* | / | / | / | / | -2%
CCCNC(=O)N1CCN(S(=O)(=O)c2ccc3c(ccn3C)c2)CC1 | -9 | 5%[46.1 µM] | -2% | 0% | / | 2%
O=[N+]([O-])c1ccc2nc(NN=Cc3ccc(O)cc3)sc2c1 | -62* | -25%[46.1 µM] | ? | 3.2µM* | ? | -3%
Cc1ccc(N(CC(O)CN2CCCC2)S(=O)(=O)c2ccc(C)cc2)cc1 (stereo unspecified) | -4 | 4% | -11% | -17% | ? | 8%
N#Cc1ccc(C(=O)Nc2ccc(Cl)c(-c3nc4cc(Cl)ccc4o3)c2)c(F)c1 | -12 | -11%[46.1 µM] | 1% | -12% | -3%[46.1 µM] | -10%
COC(=O)c1ccc(NC(=O)CSc2ncc3c(n2)-c2cc(Cl)ccc2N(Cc2ccccc2)S3(=O)=O)cc1 | 3 | 9%[46.1 µM] | -16% | i | / | 3%
CCCCCn1c(=O)c(C(=O)NCc2ccccc2Cl)c(O)c2ccccc21 | -74* | / | / | / | / | -28%
CCOC(=O)c1ccc(NC(=O)COc2ccccc2CNCCc2ccccc2)cc1 | -65* | / | / | / | / | -26%
CCCOc1ccc(C(=O)Nc2nc(C)c(Cc3ccc4c(c3)OCO4)s2)cc1 | ? | 10% | 10µM* | ? | 35% | -19%
CCN1/C(=C/c2ccc3cc(C)ccc3[n+]2CC)Sc2ccc3sccc3c21 | / | / | 38% | -14% | / | 35µM*
O=C(/C=C/c1ccc(F)cc1)c1ccccc1Br | -82* | ? | 28µM* | ? | -28% | 22µM*
Cc1ccccc1CNC(=O)c1ccccc1NC(=O)c1nsc2ccccc12 | 0 | 15%[46.1 µM] | ? | -11% | / | 0%
O=C(c1cc(COc2ccc(F)cc2Cl)on1)N1CCCC(OCc2cccnc2)C1 (stereo unspecified) | ? | -4% | -13% | -20% | -7%[46.1 µM] | 0%
CC(C)C[C@H](N)c1cn([C@@H](CCCCN)C(=O)N2CCNCC2)nn1 | 65 | / | 0.79µM* | 0.5µM* | / | ?
O=C1C(=O)N(Cc2cccnc2)[C@@H](c2ccccn2)/C1=C(\O)c1ccccc1 | / | / | / | / | 13% | /
Cc1cccc(Cn2cccc2CNS(=O)(=O)c2ccccc2F)c1 | 2 | -2%[46.1 µM] | 22% | -1% | / | 7%
COc1ccc(-c2cc3nc[nH]c(=O)c3s2)cc1 | 146 | ? | -10% | -19% | -48% | 12%
Cc1ccc(S(=O)(=O)Nc2ccc3nc(N)sc3c2)cc1 | -89* | -8% | / | / | -26% | 41%
O=C(NCc1ccc2[nH]c3c(c2c1)CCCC3)c1ccc(S(=O)(=O)N2CCOCC2)cc1 | -4 | ? | ? | -25% | -3% | -5%
